# According to paper PMC11062922 (Nature Chemical Biology, 2023):
# Like-named read-outs stand apart in the source and are kept apart here.
# How the values were obtained:
# Design in all cases: species or system human, MV4-11 + K-562 + COLO205 + SK-N-BE2 + OVCAR-8
# AKT2 = conditions: read-out: apparent Kd, compound concentrations: 100 nM and 1000 nM (sheet 'Samples'), n = 1
# AKT3 = conditions: read-out: apparent Kd, compound concentrations: 100 nM and 1000 nM (sheet 'Samples'), n = 1
# CIT = conditions: read-out: apparent Kd; compound concentrations: 100 nM and 1000 nM (sheet 'Samples'), CATDS: 2.7482144104810799E-2; n = 1
# GSK3A = conditions: read-out: apparent Kd; compound concentrations: 100 nM and 1000 nM (sheet 'Samples'), CATDS: 6.2878990302183399E-2; n = 1
# GSK3B = conditions: read-out: apparent Kd; compound concentrations: 100 nM and 1000 nM (sheet 'Samples'), CATDS: 5.5559924345407602E-2; n = 1
# LATS1 = conditions: read-out: apparent Kd; compound concentrations: 100 nM and 1000 nM (sheet 'Samples'), CATDS: 4.8333915347555698E-2; n = 1
# MARK2 = conditions: read-out: apparent Kd; compound concentrations: 100 nM and 1000 nM (sheet 'Samples'), CATDS: 4.76140671076506E-2; n = 1
# MARK3 = conditions: read-out: apparent Kd; compound concentrations: 100 nM and 1000 nM (sheet 'Samples'), CATDS: 5.1082901600924303E-2; n = 1
# MARK4 = conditions: read-out: apparent Kd; compound concentrations: 100 nM and 1000 nM (sheet 'Samples'), CATDS: 4.9590510521074001E-2; n = 1
# PAK4 = conditions: read-out: apparent Kd; compound concentrations: 100 nM and 1000 nM (sheet 'Samples'), CATDS: 0.104490197523791; n = 1
# PAK6 = conditions: read-out: apparent Kd; compound concentrations: 100 nM and 1000 nM (sheet 'Samples'), CATDS: 0.160954118330599; n = 1
# PKN1 = conditions: read-out: apparent Kd; compound concentrations: 100 nM and 1000 nM (sheet 'Samples'), CATDS: 6.8915050548370396E-2; n = 1
# PRKAA2 = conditions: read-out: apparent Kd; compound concentrations: 100 nM and 1000 nM (sheet 'Samples'), CATDS: 2.6285000431917799E-2; n = 1
# PRKACA = conditions: read-out: apparent Kd; compound concentrations: 100 nM and 1000 nM (sheet 'Samples'), CATDS: 4.9144940605522901E-2; n = 1
# PRKAG2 = conditions: read-out: apparent Kd; compound concentrations: 100 nM and 1000 nM (sheet 'Samples'), CATDS: 2.7426405634362501E-2; n = 1
# PRKCB = conditions: read-out: apparent Kd; compound concentrations: 100 nM and 1000 nM (sheet 'Samples'), CATDS: 2.6716167566890599E-2; n = 1
# PRKCD = conditions: read-out: apparent Kd; compound concentrations: 100 nM and 1000 nM (sheet 'Samples'), CATDS: 3.7280479553999199E-2; n = 1
# PRKCQ = conditions: read-out: apparent Kd; compound concentrations: 100 nM and 1000 nM (sheet 'Samples'), CATDS: 2.7638944484762E-2; n = 1
# PRKG1 = conditions: read-out: apparent Kd; compound concentrations: 100 nM and 1000 nM (sheet 'Samples'), CATDS: 7.0196377588655406E-2; n = 1
# PRKX = conditions: read-out: apparent Kd; compound concentrations: 100 nM and 1000 nM (sheet 'Samples'), CATDS: 0.203063152086782; n = 1
# RPS6KA4 = conditions: read-out: apparent Kd; compound concentrations: 100 nM and 1000 nM (sheet 'Samples'), CATDS: 3.80124112320347E-2; n = 1
# CDK17 = conditions: read-out: apparent Kd; compound concentrations: 100 nM and 1000 nM (sheet 'Samples'), CATDS: 8.1529480800730997E-2; n = 1
# CDK9 = conditions: read-out: apparent Kd; compound concentrations: 100 nM and 1000 nM (sheet 'Samples'), CATDS: 7.5399196753672404E-2; n = 1
# CSNK1A1 = conditions: read-out: apparent Kd; compound concentrations: 100 nM and 1000 nM (sheet 'Samples'), CATDS: 8.2829529423840004E-2; n = 1
# HCK = conditions: read-out: apparent Kd; compound concentrations: 100 nM and 1000 nM (sheet 'Samples'), CATDS: 0.17397087448623899; n = 1
# ILK = conditions: read-out: apparent Kd; compound concentrations: 100 nM and 1000 nM (sheet 'Samples'), CATDS: 8.7046948596417206E-2; n = 1
# MAP2K1 = conditions: read-out: apparent Kd; compound concentrations: 100 nM and 1000 nM (sheet 'Samples'), CATDS: 8.98649962952279E-2; n = 1
# NQO1 = conditions: read-out: apparent Kd, compound concentrations: 100 nM and 1000 nM (sheet 'Samples'), n = 1
# RIPK3 = conditions: read-out: apparent Kd; compound concentrations: 100 nM and 1000 nM (sheet 'Samples'), CATDS: 8.3707794531398802E-2; n = 1
# TP53RK = conditions: read-out: apparent Kd, compound concentrations: 100 nM and 1000 nM (sheet 'Samples'), n = 1
# MAP2K2 = conditions: read-out: apparent Kd; compound concentrations: 100 nM and 1000 nM (sheet 'Samples'), CATDS: 0.14753696988114701; n = 1
# MYLK3 = conditions: read-out: apparent Kd; compound concentrations: 100 nM and 1000 nM (sheet 'Samples'), CATDS: 0.56668098220649099; n = 1
# RIOK2 = conditions: read-out: apparent Kd; compound concentrations: 100 nM and 1000 nM (sheet 'Samples'), CATDS: 0.13311346938063801; n = 1
# AGK = conditions: read-out: apparent Kd, n = 1
# AGPS = conditions: read-out: apparent Kd; compound concentrations:100 nM and 1000 nM (sheet 'Samples'); n = 1
# COX5A = conditions: read-out: apparent Kd; compound concentrations:100 nM and 1000 nM (sheet 'Samples'); n = 1
# TGFBR1 = conditions: read-out: apparent Kd; compound concentrations:100 nM and 1000 nM (sheet 'Samples'); n = 1
# ADRBK1 = conditions: read-out: apparent Kd; compound concentrations: 100 nM and 1000 nM (sheet 'Samples'), CATDS: 0.31449304008803602; n = 1
# MAPK9 = conditions: read-out: apparent Kd; compound concentrations: 100 nM and 1000 nM (sheet 'Samples'), CATDS: 0.30035248026311001; n = 1
# PRKACG = conditions: read-out: apparent Kd; compound concentrations: 100 nM and 1000 nM (sheet 'Samples'), CATDS: 0.40146810270516797; n = 1
# EGFR = conditions: read-out: apparent Kd; compound concentrations:100 nM and 1000 nM (sheet 'Samples'); n = 1
# HSP90B1 = conditions: read-out: apparent Kd; compound concentrations:100 nM and 1000 nM (sheet 'Samples'); n = 1
# MTHFD1 = conditions: read-out: apparent Kd; compound concentrations:100 nM and 1000 nM (sheet 'Samples'); n = 1
# NNT = conditions: read-out: apparent Kd; compound concentrations:100 nM and 1000 nM (sheet 'Samples'); n = 1
smiles,measurement,setting,value
CCn1c(-c2nonc2N)nc2c(C#CC(C)(C)O)ncc(OC3CCNCC3)c21.O=C(O)C(F)(F)F [GSK619487A],potency estimated from few doses,AKT2; CATDS: 4.2627279294918302E-2,91.5 nM
same,potency estimated from few doses,AKT3; CATDS: 2.7204551549319601E-2,1300 nM
same,potency estimated from few doses,CIT,1190 nM
same,potency estimated from few doses,GSK3A,26.9 nM
same,potency estimated from few doses,GSK3B,38 nM
same,potency estimated from few doses,LATS1,58.6 nM
same,potency estimated from few doses,MARK2,61.6 nM
same,potency estimated from few doses,MARK3,49 nM
same,potency estimated from few doses,MARK4,53.9 nM
same,potency estimated from few doses,PAK4,7.55 nM
same,potency estimated from few doses,PAK6,2.74 nM
same,potency estimated from few doses,PKN1,21.1 nM
same,potency estimated from few doses,PRKAA2,1810 nM
same,potency estimated from few doses,PRKACA,55.5 nM
same,potency estimated from few doses,PRKAG2,1210 nM
same,potency estimated from few doses,PRKCB,1540 nM
same,potency estimated from few doses,PRKCD,162 nM
same,potency estimated from few doses,PRKCQ,1130 nM
same,potency estimated from few doses,PRKG1,20.1 nM
same,potency estimated from few doses,PRKX,1.58 nM
same,potency estimated from few doses,RPS6KA4,148 nM
Cl.N#CCc1ccc(Nc2nccc(Nc3ccc(Oc4ccccc4)cc3)n2)cc1 [GW639905A],potency estimated from few doses,AKT2; CATDS: 8.2827110731653497E-2,1920 nM
same,potency estimated from few doses,AKT3; CATDS: 0.118826721397903,954 nM
same,potency estimated from few doses,CDK17,1990 nM
same,potency estimated from few doses,CDK9,2420 nM
same,potency estimated from few doses,CSNK1A1,1920 nM
same,potency estimated from few doses,HCK,532 nM
same,potency estimated from few doses,ILK,1720 nM
same,potency estimated from few doses,MAP2K1,1610 nM
same,potency estimated from few doses,NQO1; CATDS: 9.3069785012321701E-2,1500 nM
same,potency estimated from few doses,RIPK3,1880 nM
same,potency estimated from few doses,TP53RK; CATDS: 8.4353152889517405E-2,1850 nM
COc1cc2ncn(-c3cc(OCCc4ccccc4)c(C(N)=O)s3)c2cc1OC [GSK204925A],potency estimated from few doses,AKT2; CATDS: 0.131386999232284,2300 nM
same,potency estimated from few doses,AKT3; CATDS: 0.150950387905983,1570 nM
same,potency estimated from few doses,MAP2K2,1660 nM
same,potency estimated from few doses,MYLK3,137 nM
same,potency estimated from few doses,NQO1; CATDS: 0.17515611913919399,1100 nM
same,potency estimated from few doses,RIOK2,2210 nM
COC[C@@H](C)N[C@H]1CC[C@H](Nc2cc(-c3cccc(NCC4(C#N)CCOCC4)n3)c(Cl)cn2)CC1 [NVP-2],potency estimated from few doses,"AGK; compound concentrations: 100 nM and 1000 nM (sheet 'Samples'), CATDS: 0.48685778986675599",2370 nM
same,potency estimated from few doses,TP53RK; CATDS: 0.51387141429952199,2130 nM
Fc1ccc(-c2cc(-c3c[nH]nc3-c3ccccn3)ccn2)cc1 [GW680975X],potency estimated from few doses,AGPS,1790 nM
same,potency estimated from few doses,COX5A,132 nM
same,potency estimated from few doses,TGFBR1,960 nM
COC(=O)c1c(-c2ccccc2)c2cc(OC)ccc2c(=O)n1Cc1ccccc1 [TPKI-97],potency estimated from few doses,ADRBK1,1400 nM
same,potency estimated from few doses,MAPK9,1550 nM
same,potency estimated from few doses,PRKACG,872 nM
CS(=O)(=O)CCNCc1ccc(-c2ccc3ncnc(Nc4ccc(OCc5ccccc5)c(Cl)c4)c3c2)o1.Cl [GW574783B_PKIS1],potency estimated from few doses,AGK; compound concentrations:100 nM and 1000 nM (sheet 'Samples'),1950 nM
same,potency estimated from few doses,EGFR,156 nM
same,potency estimated from few doses,HSP90B1,1710 nM
same,potency estimated from few doses,MTHFD1,1950 nM
same,potency estimated from few doses,NNT,1200 nM
